# According to PubChem BioAssay AID588683 (Broad Institute, 2011):
# Results with a measured potency or affinity are listed apart. The source made the active and inactive calls. How the calls were made is not given here.
# Target: Kelch-like ECH-associated protein 1 (Homo sapiens) + Nuclear factor erythroid 2-related factor 2 (Homo sapiens) (UniProt Q14145+Q16236)
# Assay: Keap1-Nrf2 protein-protein interaction inhibitors, dose response, biochemical, fluorescence polarization, cherry-picked samples (AID 588683);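 further: Kelch domain of Keap1 binding a fluorescein-labelled 9mer Nrf2 peptide; more negative means stronger inhibition of peptide binding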
# Conditions: Keap1/Nrf2 peptide fluorescence polarization, plate reader; series mostly up to 26 µM
# Kelch-like ECH-associated protein 1 (Homo sapiens) + Nuclear factor erythroid 2-related factor 2 (Homo sapiens), sequence (Q14145 whole entry, looked up, the tested form may be a part): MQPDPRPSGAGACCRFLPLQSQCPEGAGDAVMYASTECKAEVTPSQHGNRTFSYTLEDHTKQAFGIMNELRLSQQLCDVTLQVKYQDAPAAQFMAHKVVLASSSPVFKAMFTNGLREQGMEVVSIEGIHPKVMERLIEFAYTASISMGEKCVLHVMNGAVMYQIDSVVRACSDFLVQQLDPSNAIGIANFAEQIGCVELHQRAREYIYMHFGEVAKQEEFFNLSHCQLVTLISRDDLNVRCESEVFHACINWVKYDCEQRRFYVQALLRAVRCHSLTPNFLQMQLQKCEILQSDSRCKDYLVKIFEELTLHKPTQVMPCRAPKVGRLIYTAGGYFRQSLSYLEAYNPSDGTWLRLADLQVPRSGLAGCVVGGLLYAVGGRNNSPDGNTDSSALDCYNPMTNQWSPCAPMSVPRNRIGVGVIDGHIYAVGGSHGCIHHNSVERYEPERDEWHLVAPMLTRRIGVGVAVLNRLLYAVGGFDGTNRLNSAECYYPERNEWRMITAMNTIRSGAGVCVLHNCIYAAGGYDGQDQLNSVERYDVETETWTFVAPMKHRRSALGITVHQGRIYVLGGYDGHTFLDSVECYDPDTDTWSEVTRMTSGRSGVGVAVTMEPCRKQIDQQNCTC
# Kelch-like ECH-associated protein 1 (Homo sapiens) + Nuclear factor erythroid 2-related factor 2 (Homo sapiens), sequence (Q16236 whole entry, looked up, the tested form may be a part): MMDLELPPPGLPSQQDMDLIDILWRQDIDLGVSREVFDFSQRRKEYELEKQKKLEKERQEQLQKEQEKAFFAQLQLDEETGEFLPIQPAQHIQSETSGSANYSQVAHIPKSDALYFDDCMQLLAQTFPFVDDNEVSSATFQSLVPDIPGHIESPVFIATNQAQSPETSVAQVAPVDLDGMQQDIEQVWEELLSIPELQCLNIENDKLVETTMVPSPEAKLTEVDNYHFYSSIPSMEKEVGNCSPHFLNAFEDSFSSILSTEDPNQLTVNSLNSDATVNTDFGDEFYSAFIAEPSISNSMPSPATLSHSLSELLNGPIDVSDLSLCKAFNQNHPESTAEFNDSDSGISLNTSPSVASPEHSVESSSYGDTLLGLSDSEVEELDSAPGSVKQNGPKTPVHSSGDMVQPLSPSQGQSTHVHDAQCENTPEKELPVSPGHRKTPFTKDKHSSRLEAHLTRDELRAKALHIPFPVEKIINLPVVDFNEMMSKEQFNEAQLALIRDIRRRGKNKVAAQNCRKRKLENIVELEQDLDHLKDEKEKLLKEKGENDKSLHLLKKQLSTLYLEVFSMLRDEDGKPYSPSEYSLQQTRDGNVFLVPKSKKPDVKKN
row,SMILES,outcome
1,Fc1ccc(C2=CC(c3ccco3)n3ncnc3N2)cc1 (stereo not drawn),inactive
2,O=c1[nH]c(=S)[nH]c2c1C(c1ccc(Br)cc1)c1c([nH]c(=S)[nH]c1=O)O2,inactive
3,COc1ccc(OC)c(S(=O)(=O)Nc2ccc(F)cc2)c1,inactive
4,Cc1ccc(S(=O)(=O)N2CCCCC2)cc1NC(=O)c1ccccc1Cl,inactive
5,COc1ccc(NS(=O)(=O)c2ccc(F)c(Cl)c2)cn1,inactive
6,CCN(CC)c1ccc(C2Nc3cccc4cccc(c34)N2)cc1,inactive
7,CCCCC1OC2(C)OC(=N)C1(C#N)C(C#N)(C#N)C2c1ccccc1 (stereo not drawn),inactive
8,CCCN(CCC)C(=O)C1c2ccccc2Oc2ccccc21,inactive
9,COC(=O)N/N=C/c1cn(Cc2ccccc2Cl)c2ccccc12,inactive
10,COc1ccc(N=Nc2nc3ccc(Br)cc3n2C)cc1,inactive
11,C=CCOc1ccc(CNc2ccc(NC(=O)CC(C)C)cc2)cc1OC,inactive
12,CCOC(=O)c1ccc2ncc(C(=O)OCC)c(NCCN(C)C)c2c1,inactive
13,OC(CCN1CCC2(CC1)OCCO2)C(F)(F)F (stereo not drawn),inactive
14,COc1cc(C#Cc2c(C=O)n(C)c3ccccc23)cc(OC)c1,inactive
15,Cc1cscc1NC(=O)/C=C/C(=O)O,inactive
16,CCCC1C2CN(C(C)C)CC=C2C(C#N)=C(N)C1(C#N)C#N (stereo not drawn),inactive
17,CC1(C)CC(=O)C2=C(C1)OC(N)=C(C#N)C2c1cc2c(cc1[N+](=O)[O-])OCO2 (stereo not drawn),inactive
18,COc1ccc(OC)c(C(=O)c2coc3ccc(O)c(CN(C)C)c23)c1,inactive
19,Clc1ccc(-c2noc(CN3CCOCC3)n2)cc1,inactive

row,SMILES,outcome
1,Cc1ccccc1OCCC(=O)Nc1cc(S(=O)(=O)N2CCCCC2)ccc1N1CCN(C)CC1,inactive
2,COC(=O)c1cccc(NC(=O)NC(=O)c2ccc(Cl)cc2)c1,inactive
3,COc1ccc(N(Cc2ccccc2)S(=O)(=O)c2cccc(C(=O)Nc3ncccc3C)c2)cc1,inactive
4,CCOC(=O)c1c(C)[nH]c(C(=O)COC(=O)c2cccnc2Cl)c1C,inactive
5,CCN1CCN(S(=O)(=O)c2ccc(Cl)c(C(=O)NC3CCC(C)CC3)c2)CC1 (stereo not drawn),inactive
6,CNc1nnc(SCC(=O)c2cc(C)n(C3CC3)c2C)s1,inactive
7,O=C(CSC1=NNC(c2ccccn2)S1)Nc1cccc(Cl)c1 (stereo not drawn),inactive
8,O=C(Nc1ccccn1)C1CCN(S(=O)(=O)c2ccc3c(c2)OCCO3)CC1,inactive
9,COCCCNc1nc(N)c([N+](=O)[O-])c(Nc2cc(OC)ccc2OC)n1,inactive
10,Cn1ccnc1Sc1cc(NCCCO)c([N+](=O)[O-])c2nonc12,inactive
11,COc1ccc(C2OC34CCCCC3C(C#N)(C#N)C2(C#N)C(=N)O4)cc1 (stereo not drawn),inactive
12,Cc1ccccc1NC(=O)c1sc(NC(=O)C2CC2)nc1C,inactive
13,Oc1ccc2c(c1)OCC1(O)Cc3cc(O)c(O)cc3C21 (stereo not drawn),inactive
14,CN1C(=O)c2cccc3c(S(N)(=O)=O)ccc1c23,inactive
15,Cc1nc(-c2ccc(S(=O)(=O)N3CCCN(CCc4ccccc4)CC3)s2)cs1,inactive
16,O=C(CN1CCN(C(=O)CNC(=O)c2ccc3c(c2)OCO3)CC1)Nc1ccc(F)cc1,inactive
17,Nc1cccc2cc(S(=O)(=O)O)ccc12,inactive
18,CCOc1ccc(S(=O)(=O)Nc2cccc(C(=O)NCCCn3ccnc3)c2)cc1,inactive
19,CCCCNC(=S)Nc1ccc(OC)nc1,inactive
